PubChem BioAssay (EPA / NIEHS)
Several values for one entry are separate records, joined by “and”; a condition that tells them apart may be missing. Equal values may be shown once. More than one record can exist for a structure, and the calls need not agree. Activity calls are given as the source filed them. The calls were made as follows: active = hit-call score of the fitted dose curve at least 0.9, where 1 is the maximum; inactive = score below 0.9.

Key:
[1] = read-out: Low-density lipoprotein receptor (LDLR), LDLR (gene 3949); experiment: BSK_CASM3C_LDLR: BioMAP Diversity Plus: CASM3C Assay for Low-density lipoprotein receptor (LDLR) Biomarker Activity (AID 2283045); details: primary human coronary artery smooth muscle cells; actives raise or lower the signal;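 also: LDLR protein level on the cell surface quantified by ELISA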
[2] = read-out: Monocyte Chemoattractant Protein-1 (MCP1), CCL2 (gene 6347); experiment: BSK_CASM3C_MCP1: BioMAP Diversity Plus: CASM3C Assay for Monocyte Chemoattractant Protein-1 (MCP1) Biomarker Activity (AID 2283046); details: primary human coronary artery smooth muscle cells; actives raise or lower the signal
[3] = BSK_CASM3C_Proliferation: Cell Proliferation Assessment in the BioMAP Diversity Plus: CASM3C Assay (AID 2283047); details: primary human coronary artery smooth muscle cells;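 also: sulforhodamine B total protein stain as relative cell number at 560 nm; sub-confluent cells exposed 48 h before staining; fitted both ways against DMSO so gain or loss of cell number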
[4] = read-out: Monokine induced gamma interferon (MIG), CXCL9 (gene 4283); experiment: BSK_CASM3C_MIG: BioMAP Diversity Plus: CASM3C Assay for Monokine induced gamma interferon (MIG) Biomarker Activity (AID 2283048); details: primary human coronary artery smooth muscle cells; actives raise or lower the signal;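 also: MIG protein level measured by ELISA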
[5] = read-out: serum amyloid A (SAA), SAA1 (gene 6288); experiment: BSK_CASM3C_SAA: BioMAP Diversity Plus: CASM3C Assay for serum amyloid A (SAA) Biomarker Activity (AID 2283049); details: primary human coronary artery smooth muscle cells; actives raise or lower the signal
[6] = BSK_CASM3C_SRB: Viability Assessment in the BioMAP Diversity Plus: CASM3C Assay (AID 2283050); details: primary human coronary artery smooth muscle cells;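 also: cells exposed to compound for 24 h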
[7] = read-out: Thrombomodulin, THBD (gene 7056); experiment: BSK_CASM3C_Thrombomodulin: BioMAP Diversity Plus: CASM3C Assay for Thrombomodulin Biomarker Activity (AID 2283051); details: primary human coronary artery smooth muscle cells; actives raise or lower the signal;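 also: thrombomodulin protein level measured by ELISA 24 h after dosing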
[8] = read-out: Tissue Factor, F3 (gene 2152); experiment: BSK_CASM3C_TissueFactor: BioMAP Diversity Plus: CASM3C Assay for Tissue Factor Biomarker Activity (AID 2283052); details: primary human coronary artery smooth muscle cells; actives raise or lower the signal;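 also: cell surface tissue factor protein level read by ELISA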
[9] = read-out: Interferon-gamma inducible Protein 10 (IP10), CXCL10 (gene 3627); experiment: BSK_hDFCGF_IP10: BioMAP Diversity Plus: hDFCGF Assay for Interferon-gamma inducible Protein 10 (IP10) Biomarker Activity (AID 2283053); details: primary human foreskin fibroblasts; actives raise or lower the signal
Summary of the method: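 Cells: human dermal foreskin fibroblasts. Exposure: 24 h post-dosing. Detection: IP-10 ELISA, with values expressed against DMSO controls and fitted in both directions.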

[10] = read-out: Urokinase-type plasminogen activator receptor (uPAR), PLAUR (gene 5329); experiment: BSK_CASM3C_uPAR: BioMAP Diversity Plus: CASM3C Assay for Urokinase-type plasminogen activator receptor (uPAR) Biomarker Activity (AID 2283054); details: primary human coronary artery smooth muscle cells; actives raise or lower the signal;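 also: cell-surface uPAR protein level quantified by ELISA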
[11] = read-out: Vascular cell adhesion molecule 1 (VCAM1), VCAM1 (gene 7412); experiment: BSK_CASM3C_VCAM1: BioMAP Diversity Plus: CASM3C Assay for Vascular cell adhesion molecule 1 (VCAM1) Biomarker Activity (AID 2283055); details: primary human coronary artery smooth muscle cells; actives raise or lower the signal;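 also: VCAM-1 protein level quantified by ELISA on the cells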
[12] = read-out: Collagen III, COL3A1 (gene 1281); experiment: BSK_hDFCGF_CollagenIII: BioMAP Diversity Plus: hDFCGF Assay for Collagen III Biomarker Activity (AID 2283056); details: primary human foreskin fibroblasts; actives raise or lower the signal
Summary of the method: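 Human foreskin fibroblast primary cultures sampled 24 h after dosing; Collagen III quantified by ELISA. Signal fitted bidirectionally against DMSO baseline.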

[13] = read-out: Epidermal growth factor receptor (EGFR), EGFR (gene 1956); experiment: BSK_hDFCGF_EGFR: BioMAP Diversity Plus: hDFCGF Assay for Epidermal growth factor receptor (EGFR) Biomarker Activity (AID 2283057); details: primary human foreskin fibroblasts; actives raise or lower the signal
Summary of the method: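 Dosing human primary skin fibroblasts, then measuring surface EGFR by ELISA at 24 h, gives the endpoint; gains and losses relative to DMSO were fitted in both directions.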

[14] = read-out: Interleukin-8 (IL8), CXCL8 (gene 3576); experiment: BSK_hDFCGF_IL8: BioMAP Diversity Plus: hDFCGF Assay for Interleukin-8 (IL8) Biomarker Activity (AID 2283058); details: primary human foreskin fibroblasts; actives raise or lower the signal
Summary of the method: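 Primary human foreskin fibroblasts (hDFCGF system) dosed with chemical; IL-8 measured by ELISA 24 hours later. Bidirectional curve fitting relative to DMSO baseline; cytotoxicity tracked in parallel cultures by SRB total protein staining.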

[15] = BSK_hDFCGF_Proliferation: Cell Proliferation Assessment in the BioMAP Diversity Plus: hDFCGF Assay (AID 2283059); details: primary human foreskin fibroblasts;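 also: curves fitted for both rise and fall of signal versus DMSO baseline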
Summary of the method: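 Steps: dose primary human dermal fibroblasts (foreskin); […] fix in 10% TCA; stain with 0.1% SRB; read 560 nm; fit gain or loss of signal against DMSO.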

[16] = read-out: Macrophage colony-stimulating factor (MCSF), CSF1 (gene 1435); experiment: BSK_hDFCGF_MCSF: BioMAP Diversity Plus: hDFCGF Assay for Macrophage colony-stimulating factor (MCSF) Biomarker Activity (AID 2283060); details: primary human foreskin fibroblasts; actives raise or lower the signal
Summary of the method: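 Human foreskin fibroblast primary cultures; M-CSF measured by ELISA 24 hours after chemical dosing. Bidirectional fitting relative to DMSO, with overt cytotoxicity tracked by parallel SRB total-protein staining (0.1% SRB, 10% TCA fixation, 560 nm).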

[17] = read-out: TIMP metallopeptidase inhibitor 1 (TIMP1), TIMP1 (gene 7076); experiment: BSK_hDFCGF_TIMP1: BioMAP Diversity Plus: hDFCGF Assay for TIMP metallopeptidase inhibitor 1 (TIMP1) Biomarker Activity (AID 2283062); details: primary human foreskin fibroblasts; actives raise or lower the signal
Summary of the method: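 Human foreskin fibroblast primary cultures dosed for 24 h; secreted/surface TIMP-1 quantified by ELISA. Bidirectional curve fitting against DMSO baseline; cytotoxicity tracked in parallel cultures by SRB total-protein staining.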

[18] = read-out: Matrix Metallopeptidase 1 (MMP1), MMP1 (gene 4312); experiment: BSK_hDFCGF_MMP1: BioMAP Diversity Plus: hDFCGF Assay for Matrix Metallopeptidase 1 (MMP1) Biomarker Activity (AID 2283064); details: primary human foreskin fibroblasts; actives raise or lower the signal
Summary of the method: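 MMP1 levels quantified by ELISA 24 h after dosing human dermal fibroblast cultures, with parallel SRB total-protein staining for overt cytotoxicity. Data fitted in both directions against DMSO baseline.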

[19] = read-out: Vascular cell adhesion molecule 1 (VCAM1), VCAM1 (gene 7412); experiment: BSK_hDFCGF_VCAM1: BioMAP Diversity Plus: hDFCGF Assay for Vascular cell adhesion molecule 1 (VCAM1) Biomarker Activity (AID 2283065); details: primary human foreskin fibroblasts; actives raise or lower the signal;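 as to AC50: VCAM-1 protein level quantified by ELISA after 24 h chemical exposure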
Summary of the method: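 Human foreskin fibroblast primary cells dosed with chemical, VCAM-1 measured by ELISA at 24 h. Bidirectional curve fitting relative to DMSO as negative control/baseline.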

[20] = read-out: Plasminogen activator inhibitor-1 (PAI1), SERPINE1 (gene 5054); experiment: BSK_hDFCGF_PAI1: BioMAP Diversity Plus: hDFCGF Assay for Plasminogen activator inhibitor-1 (PAI1) Biomarker Activity (AID 2283066); details: primary human foreskin fibroblasts; actives raise or lower the signal
Summary of the method: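 Fibroblasts from human foreskin were treated with test chemical. After 24 h, PAI-1 was measured by ELISA. Activity was fitted in both directions relative to DMSO.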

Measured: AC50

c1ccc2c(c1)ccc1cc3c(ccc4ccccc43)cc12
active: [7] 0.0962 µM | [19] 0.0192 µM
inactive: [1] | [2] | [3] | [4] | [5] | [6] | [7] | [8] | [9] | [10] | [11] | [12] | [13] | [14] | [15] | [16] | [17] | [18] | [19] | [20]

CCO[Si](C)(OCC)OCC
inactive: all assays above

O=C(c1ccc(O)cc1)c1ccc(O)cc1O
inactive: [1] | [2] | [4] | [5] | [6] | [7] | [8] | [9] | [10] | [11] | [12] | [13] | [14] | [15] | [16] | [17] | [19] | [20]
active: [3] 15.7 µM and 10.5 µM | [11] 5.81 µM | [18] 6.99 µM and 20 µM | [19] 16.6 µM

C=CCOc1c(Br)cc(Br)cc1Br
active: [1] 20 µM | [2] 32.3 µM | [3] 29.5 µM | [5] 20 µM | [6] 30.4 µM | [8] 16.9 µM | [9] 35.5 µM | [10] 33.5 µM | [11] 32.3 µM | [12] 20 µM | [15] 10.3 µM | [16] 12.5 µM | [17] 8.19 µM | [18] 30.3 µM | [19] 33.1 µM | [20] 20 µM
inactive: [4] | [7] | [13] | [14]

CCOc1nc(F)cc2nc(S(=O)(=O)Nc3c(Cl)cccc3C(=O)OC)nn12
inactive: all assays above

CC1OC1C1CCC2(C)OC2C1 (stereo not drawn)
active: [12] 11.4 µM
inactive: all other assays above

C=CC(=O)OCC(Br)CBr (stereo not drawn)
active: [1] 36 µM | [2] 27.1 µM | [3] 28.5 µM | [4] 28 µM | [6] 28.4 µM | [7] 32.8 µM | [8] 29.1 µM | [9] 5.47 µM | [10] 28.9 µM | [11] 11.4 µM | [12] 5.82 µM | [14] 20 µM | [15] 5.47 µM | [16] 5.95 µM | [17] 11.9 µM | [18] 11.8 µM | [19] 1.65 µM | [20] 8.55 µM
inactive: [5] | [13]

CCCCCCCCc1ccc(Nc2ccc(CCCCCCCC)cc2)cc1
active: [3] 14.9 µM
inactive: all other assays above

COCc1c(C(C)C)nc(C(C)C)c(/C=C/[C@@H](O)C[C@@H](O)CC(=O)O)c1-c1ccc(F)cc1
active: [3] 0.056 µM | [7] 0.00777 µM | [8] 0.00777 µM | [15] 0.0803 µM
not listed: [14]
inactive: all other assays above
